From ChEMBL document CHEMBL3988442, “University of Dundee, Small-Polar-MMV Screening Library” (2021)

biological target: T1, Aspartate--tRNA(Asp/Asn) ligase (Mycobacterium tuberculosis (strain ATCC 25618 / H37Rv)) (UniProt P9WFW3); experiment: Assay for Asp RNA synthetase-1 from Mycobacterium tuberculosis; format: functional; set-up: scale not given: in the data most compounds retested in dose-response had high values; settings: 30 µM
T1 sequence (whole entry): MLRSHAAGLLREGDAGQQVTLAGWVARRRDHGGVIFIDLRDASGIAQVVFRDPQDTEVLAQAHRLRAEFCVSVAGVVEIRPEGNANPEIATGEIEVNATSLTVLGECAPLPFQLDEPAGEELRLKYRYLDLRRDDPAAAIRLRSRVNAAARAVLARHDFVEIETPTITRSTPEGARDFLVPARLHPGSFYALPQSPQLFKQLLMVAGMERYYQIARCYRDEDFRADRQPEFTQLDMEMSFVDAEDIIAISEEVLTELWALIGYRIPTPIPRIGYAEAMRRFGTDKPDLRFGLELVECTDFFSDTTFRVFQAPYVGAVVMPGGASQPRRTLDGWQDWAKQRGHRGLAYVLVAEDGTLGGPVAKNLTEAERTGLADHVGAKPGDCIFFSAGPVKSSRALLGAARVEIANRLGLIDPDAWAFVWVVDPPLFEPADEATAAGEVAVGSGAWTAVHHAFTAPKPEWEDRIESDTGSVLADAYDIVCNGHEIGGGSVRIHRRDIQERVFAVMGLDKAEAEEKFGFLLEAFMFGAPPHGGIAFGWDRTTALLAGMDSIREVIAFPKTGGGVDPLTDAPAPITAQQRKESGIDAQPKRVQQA

Compound | Percent Effect
COc1cc(C)c(CN2CCC3(CC2)C(C(=O)O)CC(=O)N3C)cc1C (centres undefined) | -0.678%
CC(C)n1ccnc1C1CCCN(c2ccnc3ccccc23)C1 (centres undefined) | -3.69%
CC(O)CN1CCN(C(=O)c2cnn(-c3ccc(Cl)cc3)c2)CC1 (centres undefined) | -5.67%
O=C(CC1=CCCCC1)NCCc1csc(N2CCCC2)n1 | 2.52%
CN(CCO)C(=O)c1coc(CN2CCN(c3ccccc3F)CC2)n1 | -3.46%
Cc1nccn1CCC1CCCCN1Cc1ccncc1 (centres undefined) | -1.16%
O=S1(=O)C[C@@H]2[C@H](C1)N(Cc1cc(Cl)cc(Cl)c1)CCN2CC1CC1 | 0.655%
CN(Cc1cc[nH]n1)C(=O)c1cccc(CCC(C)(C)O)c1 | -0.264%
O=C(NCCCn1cccn1)N1CCCC1c1ccncc1 (centres undefined) | -0.931%
CC(C)(N)CN1CCC(c2nnc(CN3CCCC3)n2C2CC2)CC1 | -1.87%
COc1ncccc1NC(=O)N1CCC(CN2CCOCC2)CC1 | -3.02%
COCCN(C)CC(=O)N1C[C@H]2CC[C@@H]1CN(C(=O)c1ccncc1)C2 | -1.85%
O=C(c1cnn(-c2ccccc2F)c1)N1CCN(CCO)CC1 | -3.94%
Cc1cc(CN(C)C2CCCN(c3cccnn3)C2)on1 (centres undefined) | 0.172%
NC(=O)CN1CC2(CCC1=O)CCN(Cc1cc(F)ccc1Cl)CC2 | 0.126%
Cn1cccc1C1CCCN1C(=O)NCCCn1cccn1 (centres undefined) | -1%
Cc1nc2c(c(C)c1CC(=O)Nc1ccc(Cl)cc1)c(=O)[nH]n2C | -4.86%
Cc1nn(C)c(Cl)c1C1CCCN1c1ncnc2sccc12 (centres undefined) | -2.03%
CCCSCC(=O)Nc1ncn(CC(=O)NCc2ccccc2)n1 | 1.55%
